# Source: PubChem
# FBPA Giardia inh: inhibitors of Giardia lamblia fructose-1,6-bisphosphate aldolase. purified Giardia FBPA. 290,000 tested, 0.71% active. Potency, µM (titrated, usually from 59.6 µM), inactives show at the highest dose activity, negative = inhibition, actives largely listed as inhibitors; also: nearly all actives have a fitted effect of over 55% in size
# Target sequence (A8B2U2 whole entry, looked up): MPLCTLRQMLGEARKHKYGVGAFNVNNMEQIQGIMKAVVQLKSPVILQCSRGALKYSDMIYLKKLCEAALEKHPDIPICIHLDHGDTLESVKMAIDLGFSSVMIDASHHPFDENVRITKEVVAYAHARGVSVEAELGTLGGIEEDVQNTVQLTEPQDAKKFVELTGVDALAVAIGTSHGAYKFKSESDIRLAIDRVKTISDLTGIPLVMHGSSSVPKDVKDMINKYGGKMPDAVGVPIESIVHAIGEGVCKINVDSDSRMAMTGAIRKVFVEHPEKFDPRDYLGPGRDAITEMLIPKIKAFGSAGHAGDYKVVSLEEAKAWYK
#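 Giardia FBPA (40 nM reagent) was preincubated 10 min at RT with compound (up to 57.5 uM final), then substrate plus GAPDH/TPI/NAD/arsenate coupling system with diaphorase/resazurin was added; resorufin fluorescence (525/598 nm) was read after 20 min.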
# TbPYK inhibitor: T. brucei pyruvate kinase inhibition; TbPYK enzyme, Kinase-Glo Plus ATP luminescence, 45 min; Potency, µM (titrated, usually from 76.8 µM), without a hit: at the top dose activity, negative = inhibition, hits mostly inhibitors; 410,000 tested, 0.12% active; AID 624173; also: nearly all actives have a fitted effect of over 50% in size
#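 Glycolytic pyruvate kinase of T. brucei was incubated with substrate, test compound and 130 uM ADP for 45 minutes at room temperature. Luminescent Kinase-Glo Plus signal was measured after 10 minutes.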
# RE007 growth inh: less growth of the S. pombe RE007 Vpr strain; S. pombe RE007 Vpr strain, BacTiter-Glo ATP luminescence, 24 h; Potency, µM (doses to about 92.2 µM), for the others: at the top dose activity change, negative = less growth, most hits filed as inhibitors; 360,000 tested, 0.21% active; AID 651644; active = well fitted falling curve with a large enough effect; inconclusive = small, poorly fitted or top-dose-only effect; inactive = no such curve, though single readings can be large or run the other way; also: nearly all actives have a fitted effect of over 50% in size
#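 Fission yeast strain RE007, carrying one chromosomally integrated HIV-1 vpr copy, was seeded at OD 0.01 in PMG+AL medium with 23 nL pinned compound. After 24 h at 30 °C and 99% humidity, viability was read by BacTiter-Glo luminescence.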
# LmPK inhibitor: LmPK (Leishmania mexicana) enzyme inhibition | purified LmPK, Kinase-Glo ATP luminescence, 1 h | Potency, µM (doses to about 57.5 µM), for inactives: at the highest dose activity change, negative = inhibition, actives largely listed as inhibitors | Q27686 | 290,000 tested, 0.37% active
#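 Purified LmPK (0.1 nM) converted ADP (0.1 mM) to ATP with PEP (0.5 mM) in imidazole buffer pH 7.2 with KCl and MgCl2, 1 h at room temperature. ATP was read by Kinase-Glo luminescence; data normalized to uninhibited and no-enzyme controls.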
# Sm TGR block: S. mansoni TGR enzyme inhibition. Q962Y6. purified TGR, DTNB reduction, TNB absorbance 405 nm. Potency, µM (doses to about 114 µM), for the others: at the top dose activity change, negative = inhibition, actives largely listed as inhibitors. 360,000 tested, 3% active; also: nearly all actives have a fitted effect of over 60% in size
#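 TGR 20 nM + NADPH 100 uM (dispensed conc.), cpd preinc 15 min RT; start with NADPH (500 uM addition) then DTNB (15 mM addition). Kinetic TNB absorbance, 405 nm filter. Four-parameter Hill fit across titration.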
# Active calls of the source: *; ? = inconclusive; / = not tested or not shown; [ ] = another dose, or the depositor's remark. A selection: hits, their analogues and other compounds. The true share with any hit is near 3.3%. Unless noted, calls follow the shape of the dose curve; as a rule, active = well fitted curve in the direction sought with a large enough effect; inconclusive = small, poorly fitted or top-dose-only effect, or another doubt; inactive = no such curve, though single readings can be large; an effect the other way counts as inactive or inconclusive. % is scaled to controls: 0 for no effect and ±100 for the full control effect; potency is read from the fitted curve at half-maximal effect.
SMILES,FBPA Giardia inh,TbPYK inhibitor,RE007 growth inh,LmPK inhibitor,Sm TGR block
Cc1cccc(N(C(=O)CNC(=O)c2ccco2)C(C(=O)NC2CCCCC2)c2cccnc2)c1 (stereo unspecified),-1%,4%,-11%,0%,-5%
COc1cc(C(c2oc(CO)cc(=O)c2O)c2oc(CO)cc(=O)c2O)cc(OC)c1OC,-20%,-16%,1%,-1%,-26%
O=C(C=Cc1ccccc1O)c1ccccc1O,/,5%,35µM*,/,/
COc1ccccc1S(=O)(=O)N1CCn2cccc2C1C (stereo unspecified),/,0%,-1%,/,?
CCCOc1ccc(N2C(=O)CC(N3CCC(c4nncn4CC)CC3)C2=O)cc1 (stereo unspecified),14%,5%,13µM*,2%,?
Cc1ccc(NC(=O)C2C3C=CC(O3)C2C(=O)O)c(C)c1 (stereo unspecified),1%,-1%,-18%,3%,35µM*
Cc1cc(C)cc(Nc2cc(C(=O)NCc3ccccc3)c3ccccc3n2)c1,/,2%,/,/,35µM*
Cc1nc(NC(=O)/C=C/c2ccccc2)sc1C(=O)Nc1ccccc1Cl,2%,1%,12%,0%,-12%
CC(C)n1c(=NC(=O)c2ccco2)c(C#N)cc2c(=O)n3ccccc3cc21,2%,-8%,-4%,-2%,45µM*
CCS(=O)(=O)c1nc(S(=O)(=O)c2ccc(Cl)cc2)c(N2CCOCC2)s1,/,-10%,-2%,-1%,22µM*
COC(=O)CCc1c(C)c(C(=O)c2cc(OC)c(OC)c(OC)c2)c2ccccn12,-4%,-7%,9%,0%,-35%
COc1ccc(C(=O)C(C)(C)NO)cc1,2%,8%,-14%,-7%,24%
CC(C)CNC(=O)C1CCN(c2ccc(S(=O)(=O)N3CCOCC3)cc2[N+](=O)[O-])CC1,-1%,-3%,-5%,-1%,10%
O=C(/C(=C/c1ccncc1)n1ccnc1)c1ccc(Cl)cc1Cl,3%,-3%,-2%,4%,-29%
COc1ccc(S(=O)(=O)NCC(c2cccs2)S(=O)(=O)c2ccccc2)cc1OC (stereo unspecified),/,-6%,/,/,1µM*
O=C(Nc1ccccc1F)Nc1cccc2ccc(O)cc12,?,0%,/,-16%,32µM*
Cc1ccc(OCc2nc(-c3ccc(C(=O)N4CCN(c5ccccc5)CC4)cc3)oc2C)cc1,/,1%,/,/,-2%
COc1ccc(NC(=O)CN(C)C(=O)c2cccc(S(=O)(=O)N3CCN(Cc4ccccc4)CC3)c2)cc1,/,4%,6%,-6%,-11%
CCCOc1ccc(N2C(=O)CC(N3CCN(c4nc5ccccc5s4)CC3)C2=O)cc1 (stereo unspecified),?,1%,?,-3%,40µM*
COc1cccc(Nc2nc(N)nc(C(F)(F)F)n2)c1,-7%,2%,2%,0%,-32%
O=C(CC(c1ccccc1)C1CCCCC1=O)c1ccco1 (stereo unspecified),4%,4%,-1%,5%,?
COc1ccc(-c2c(C#Cc3ccsc3)c3ccccc3n2C)cc1,-9%,-17%,12%,-1%,20µM*
CCCNC(=O)c1c(N)n(-c2cc(OC)cc(OC)c2)c2nc3ccccc3nc12,-20%,3%,9%,6%,-19%
COc1ccc2ccc(O)c(CN3CC=C(c4ccccc4)CC3)c2c1,-10%,2%,-22%,0%,8.9µM*
C=CCN1C(=O)/C(=C\c2ccco2)C(C(=O)OC)=C1C,-13%,-3%,-15%,6%,40µM*
SMILES,FBPA Giardia inh,TbPYK inhibitor,RE007 growth inh,LmPK inhibitor,Sm TGR block
Cn1c(Nc2ccc(Cl)cc2)cc(=O)n(C)c1=O,-4%,-4%,2%,4%,20µM*
Cc1cccc(NS(=O)(=O)c2cc([N+](=O)[O-])ccc2C)n1,3%,11%,21%,2%,/
O=C(O)c1ccc(-c2nc(-c3ccc(Cl)c(Cl)c3)cs2)cc1,2%,-14%,-9%,-10%,?
Cc1ccc(-n2nc(-c3ccco3)cc2C(=O)O)cc1,10%,-7%,2%,15%,25µM*
C[C@@H]1CC=C[C@H]2[C@H]1C(=O)N(Cc1ccccc1)[C@H]2c1ccc(-c2cc3ccccc3s2)cc1F,0%,1%,14%,0%,-32%
COc1cc(C2C3=C(CC(c4ccco4)CC3=O)Nc3ccccc3N2C(C)=O)cc(OC)c1OC (stereo unspecified),?,-6%,-14%,0%,79µM*
O=C(O)c1ccccc1-c1ccc(/C=c2\sc3nc4cc(Br)cnc4n3c2=O)o1,-25%,?,-29%,9%,?
COc1ccc(C(C)=O)cc1COC(=O)c1c(C)nn(-c2ccccc2)c1C,1%,1%,4%,0%,?
COc1ccc(NC2CC(=O)N(c3cccc([N+](=O)[O-])c3)C2=O)cc1 (stereo unspecified),0%,1%,-23%,0%,56µM*
COC(=O)[C@@]12C[C@@H](CC(=O)NCCc3ccccc3OC)C(=O)N(Cc3ccco3)C1=CCC(C)(C)C2,/,/,7%,/,/
COc1ccccc1N1CCN(/N=C/C=C\c2ccccc2[N+](=O)[O-])CC1,-21%,8%,4%,4%,10%
O=C(C=P(c1ccccc1)(c1ccccc1)c1ccccc1)c1ccccc1-c1ccccc1C(=O)C=P(c1ccccc1)(c1ccccc1)c1ccccc1,/,-6%,21%,/,/
COc1cc(/C=C/c2[nH]c(=O)[nH]c(=O)c2[N+](=O)[O-])cc(OC)c1O,-17%,-4%,8%,-2%,-35%
COc1ccc(CNC(=O)[C@H](Cc2ccccc2)NC(=O)C2CCNCC2)cc1,-2%,-5%,9%,0%,32µM*
O=C(NCC1CC1)c1ccc(Nc2nc3ccc(Br)cc3[nH]2)cc1,4%,?,-7%,-1%,3.5µM*
O=C(C=Cc1cccc(O)c1)c1ccccc1O,/,4%,25µM*,/,/
C=CCn1c(=S)[nH]c2scc(-c3ccc(C)o3)c2c1=O,13%,-24%,11%,5%,35µM*
CCCC1OC2CC3C4CCC5=CC(=O)C=CC5(C)C4C(O)CC3(C)C2(C(=O)O)O1 (stereo unspecified),4%,-2%,-1%,2%,89µM*
Cc1[nH][nH]c(=O)c1C(c1ccc(-c2ccc(C(=O)O)cc2)o1)c1c(C)[nH][nH]c1=O,5.6µM*,?,-27%,-17%,16µM*
O=C1C2C3C=CC(CC3)C2C(=O)N1c1ccc([N+](=O)[O-])cc1 (stereo unspecified),1%,1%,10%,-9%,20µM*
Cc1cccc(N2CCC(N3CCN(C4CCCCC4)C(CCO)C3)CC2)c1C (stereo unspecified),?,0%,-15%,8%,5µM*
C=CCNC(=O)/C(=C/c1ccco1)NC(=O)c1ccc(Br)o1,?,-10%,3%,8%,20µM*
N#CCC(=O)N/N=C/c1cn(Cc2cccc3ccccc23)c2ccccc12,8%,-4%,5%,6%,10%
COc1ccc(-c2noc(CN(C)C(=O)c3ccc4c(c3)OCO4)n2)cc1,-1%,3%,20%,3%,-3%
CC(=O)c1ccc(S(=O)(=O)N2CCN(C(C)=O)CC2)cc1,6%,2%,-11%,6%,-1%
